# Assay results: ChEMBL document CHEMBL3988442, “University of Dundee, Small-Polar-MMV Screening Library” (2021)
# About 13,000 (27%) of roughly 48,000 compounds showed an effect of 50% or more. This is one part of the list.
# Tested on: Wolbachia pipientis
# Experiment: Anti-Wolbachia Cell-Based Screen
# Type: functional
# Set-up: scale not given: in the data most compounds retested in dose-response had high values
# Conditions: 5 µM
row,Compound,Percent Effect [%]
1,COC(=O)c1ccc(C(=O)NCc2ccco2)nc1,-23.57
2,O=C(NCc1c(F)cccc1Cl)c1cc(CN2CCCC(O)C2)on1 (configuration not stated),-0.1537
3,CNC(=O)C1CCCCN1C(=O)CCn1cnc2sccc2c1=O (configuration not stated),2.602
4,CCOCCCNc1nc(CS(=O)(=O)c2ccccc2)cs1,-0.3734
5,Cc1nn(C)c(C)c1CC(=O)N1CCC(Nc2cccnn2)CC1,-9.502
6,CN(Cc1ccsc1)C(=O)c1cccc(F)c1,7.751
7,Cc1nc2cc(C3CCN(Cc4ccccc4F)C3)nn2c(O)c1C (configuration not stated),92.44
8,COc1cccc(S(=O)(=O)NC2CNC(=O)C2)c1 (configuration not stated),1.379
9,Cc1noc(C)c1C(=O)N1CCC(c2[nH]ncc2S(C)(=O)=O)C1 (configuration not stated),95.01
10,CNC(=O)c1cc2ccccc2n1C,113.9
11,CCc1noc(CN2CCN(c3nccs3)CC2)n1,91.95
12,Cn1ccnc1SCCNc1ccnc(C(F)(F)F)n1,2.447
13,Cl.Cl.c1cnc(NCc2cncc3c2CCN(Cc2ccoc2)C3)nc1,0.8556
14,Cc1noc(C2CCCN(C(=O)c3ccc(Br)cc3F)C2)n1 (configuration not stated),4.795
15,COCCN1CCCC(Cc2cnc(-c3c(C)nn(C)c3C)cn2)C1 (configuration not stated),161.1
16,Cc1ccccc1C1CCN(CCn2cc(-c3nccn3C)nn2)C1 (configuration not stated),-7.795
17,Cc1nc(CN2CCCC(NCc3ccc(Cl)s3)C2)no1 (configuration not stated),105.2
18,Cc1ccc(CCC(=O)N2CCCC(n3cncn3)C2)c(C)c1 (configuration not stated),-8.257
19,CNC(=O)[C@@]12CCO[C@@H]1CCN(S(=O)(=O)c1cc(C)cc(C)c1)C2,11.27
20,CCN(CCn1cccn1)Cc1nc(-c2cccs2)oc1C,6.026
21,COC(=O)[C@@H]1Cc2ncn(C)c2CN1S(=O)(=O)c1cccs1,-9.442
22,CC(C)NS(=O)(=O)c1cc(C(=O)O)cc(-c2ccc3c(c2)OCCO3)c1,-21.29
23,Cc1ccoc1C(=O)N1CCNCC1C(=O)NCc1ccncc1 (configuration not stated),-11.73
24,CCn1cc(S(=O)(=O)N2CCCC3(CC=CNC3=O)C2)cn1 (configuration not stated),97.1

row,Compound,Percent Effect [%]
1,CC(C(=O)NC1(C#N)CCCCC1)N1CCc2c(ncn2C2CC2)C1 (configuration not stated),2.173
2,CC(C)CNC(=O)c1cc2c(s1)CCN2Cc1cccnc1,-6.846
3,CC1(C)CNC(=O)c2nc(C3CCCN(S(C)(=O)=O)C3)[nH]c2C1 (configuration not stated),-1.918
4,CS(=O)(=O)N1CCc2ccc(C(=O)N3CCn4ncnc4C3)cc21,111.8
5,Cn1cc(N2CCC(NC(=O)c3ccccc3F)C2=O)cn1 (configuration not stated),1.627
6,CCn1cc(S(=O)(=O)N(C)Cc2c(Br)cnn2CC)c(C)n1,5.348
7,CSCCc1n[nH]c2c1CN(S(=O)(=O)c1cn(C)c(C)n1)CC2,5.686
8,O=C(c1cc(CC2(NCc3ccccc3)COC2)no1)N1CCCCC1,5.452
9,N#Cc1cnn(-c2ccc(C(=O)Nc3ccccn3)cc2)c1N,2.958
10,COc1ccc2c(c1)nc1n2[C@@H](CNC(=O)c2ccccn2)COC1,1.575
11,CSc1cccc(CN2CCC(CCC(=O)Nc3ccccc3)CC2)c1,5.512
12,O=C1CCSCC(C(=O)N2CCN(C3CCCCC3)CC2)N1 (configuration not stated),2.707
13,c1cnnc(NCC2CN(CCn3cncn3)CCO2)c1 (configuration not stated),-18.76
14,CN(CCN1CCCCCC1)c1nccc(N2CCC(O)C2)n1 (configuration not stated),17.45
15,CC(C(=O)N1CCCN(Cc2cnn(C(C)C)c2)CC1)n1ccnc1 (configuration not stated),86.84
16,Cc1cccc(C(=O)N2CCCCC2c2ccc(CN(C)C)cc2)c1 (configuration not stated),14.25
17,Cc1cc(C2CCCN(Cc3cccnc3)C2)n[nH]1 (configuration not stated),-3.647
18,CCOCCC(=O)N1CC(=O)Nc2cc(Br)ccc21,10.79
19,O=C1N[C@H]2OCCC[C@H]2[C@H](c2ccccc2C(=O)O)N1,55.53
20,CCn1ncc(-c2cc(C(F)F)n3nc(CCC(=O)O)nc3n2)c1C,94.49
21,CC(=O)N1CC[C@@H]2O[C@H](C(=O)Nc3nc(C)cs3)C[C@@H]21,101
22,O=C(O)C(F)(F)F.O=C(O)C(F)(F)F.O=C(c1ccncc1)N1CCCC2(CCN(c3cccnc3)C2=O)C1 (configuration not stated),-3.414
23,CN(C(=O)CC1=CCCCC1)C1CCCN(C2Cc3ccccc3C2)C1 (configuration not stated),-26.45
24,Cc1nn(C)c(N2CCOCC2)c1CNCc1ccc(Cl)s1,2.748

row,Compound,Percent Effect [%]
1,CN(Cc1ccc2c(c1)OCO2)Cc1nc(Cc2ccccc2)no1,-7.147
2,CN(Cc1nccs1)c1nc(-c2ccccn2)nc2c1CCNCC2,-16.23
3,CC(=O)Nc1ncc(S(=O)(=O)N2CCC(C)CC2)s1,-4.256
4,CS(=O)(=O)N1CCC2(CC1)CC(CC(=O)N1CCCC1)c1ccccc12 (configuration not stated),5.675
5,Fc1ccc(N2CCOC3(COCCN(c4ncccn4)C3)C2)cc1.O=C(O)C(F)(F)F (configuration not stated),20.84
6,CN(C)C(C(=O)N1CCCC1)c1ccccc1F (configuration not stated),1.504
7,Cc1nnc(CN(Cc2cccc(Br)c2)C2CC2)o1,-10
8,CC(=O)Nc1ccc(S(=O)(=O)Nc2c(F)cccc2F)cc1,12.85
9,Cn1cnc(NC(=O)C2CC(=O)N(c3cccc(F)c3)C2)n1 (configuration not stated),77.24
10,Cc1cccc(COC[C@H]2CC[C@H]3[C@H](CCN3Cc3ccco3)O2)n1,105.2
11,CC(C)CC(O)C1CCN(Cc2cnc(-c3cccs3)nc2)CC1 (configuration not stated),3.832
12,O=C(c1ccno1)N1CCOC[C@H](Oc2ccccc2)C1,-14.73
13,CCCN(C(=O)CCS(=O)(=O)Cc1ccccc1)c1cccc(C)c1,-47.75
14,Cc1cc(C(=O)N2CCCC(c3cc(=O)nc4n3CCC4)C2)on1 (configuration not stated),100.5
15,COC(=O)c1ccc(OC)c(OC23CCCN(CC2)C3)c1 (configuration not stated),94.41
16,Cc1occc1C(=O)Nc1cccc(C(=O)OCC2CCCN2)c1.Cl (configuration not stated),-3.308
17,CCOc1ccc(Cl)c(C(=O)NC(Cc2ccccc2)C(N)=O)n1 (configuration not stated),-4.15
18,CCNC(=O)N1CCCCC1CCNS(C)(=O)=O (configuration not stated),-13.96
19,CC(CO)CNC(=O)c1cc2cccc(F)c2o1 (configuration not stated),-10.54
20,c1cc(CNc2ncc(-c3cnccn3)c([C@@H]3CCCO3)n2)ccn1,102
21,Cc1n[nH]c(C)c1NC(=O)CN1CCOC(Cn2cccn2)C1 (configuration not stated),4.084
22,COc1ccc2nnc(CCCC(=O)NCCC3=CCCCC3)n2n1,8.382
23,CO[C@H]1CN(C(=O)c2cc3ccccc3[nH]2)CC[C@H]1N,117
24,O=C(Nc1ccc(-n2ccnc2)c(F)c1)C1CCN(C(=O)C2CC2)CC1,-14.41
